# High-throughput results as filed in PubChem.
# ELG1 repair inh: ELG1-dependent DNA repair inhibition; HEK293T ELG1-luciferase reporter, luminescence, 16 h; DNA damage induced by 5-fluorouridine; Potency, µM (series often up to 46.1 µM), for inactives: at the highest dose activity change, negative = inhibition, most hits filed as inhibitors; 2.3% of 330,000 active; AID 504467; note: % is set by controls: 0 for no effect and ±100 for the full control effect; nearly all actives have a fitted effect of over 55% in size
#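 Luminescence from the luciferase reporter, measured 30 min after ONE-Glo reagent at room temperature, was the read-out. Beforehand, 2,000 cells per well were exposed for 16 hr at 37 °C to 5-fluorouridine together with compound or vehicle.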
# MCF10A rereplic: DNA re-replication induction in MCF 10a cells; MCF 10A DNA re-replication, Hoechst nuclear intensity, 48 h; Potency, µM (series often up to 46.1 µM), for the others: at the top dose activity, positive = re-replication, hits mostly activators; 2.9% of 350,000 active; note: % of control where 0% means no effect; nearly all actives have a fitted effect of over 50% in size
# SW480 rereplic: inducers of DNA re-replication in SW480 colon cancer cells. SW480 DNA re-replication, Hoechst DNA content imaging, 48 h. Potency, µM (series often up to 46.1 µM), for inactives: at the highest dose re-replication activation, most hits filed as activators. 1.8% of 340,000 active. AID 624297; note: % of control where 0% means no effect; nearly all actives have a fitted effect of over 55% in size
#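 Readout is total intensity of Hoechst-stained nuclei, excited at 405 nm and collected at 500-530 nm. Compound treatment lasted 48 hr at 37 C in 5% CO2 before staining.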
# KB-3-1 tox: KB-3-1 parental cell cytotoxicity; KB-3-1 viability, CellTiter-Glo ATP luminescence, 72 h; 1.4% of 400,000 active; Potency, µM (series often up to 46.1 µM), usual class: cytotoxic; AID 1347075; note: % is set by controls: 0 for no effect and ±100 for the full control effect; nearly all actives have a fitted effect of over 60% in size
#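 Viability of parental KB-3-1 cells, measured by CellTiter-Glo luminescence, followed a 72 h incubation at 37 °C with pinned compounds in phenol-red-free DMEM containing 10% FBS.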
# KB-V1 cytotox: KB-V1 MDR subline cytotoxicity; AID 1347076; KB-V1 MDR cells viability, CellTiter-Glo, 72 h; Potency, µM (doses to about 46.1 µM), most hits filed as cytotoxic; 3.4% of 400,000 active; note: % is set by controls: 0 for no effect and ±100 for the full control effect; nearly all actives have a fitted effect of over 60% in size
#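 Drug-selected KB-V1 cells, grown in DMEM lacking phenol red with 10% FBS, receive compound titrations; after three days at 37 degrees C, surviving cell ATP is quantified by CellTiter-Glo luminescence and responses normalized and curve-fitted.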
# * marks the source's active call; other numbers are inactive results; i = inactive; ? = inconclusive; nt = not tested or not shown; ! = a repeat was not active. A selection: hits, their analogues and other compounds. The true share with any hit is near 8.1%. Calls come from the whole dose curve; as a rule, active = well fitted curve in the direction sought with a large enough effect; inconclusive = small, poorly fitted or top-dose-only effect, or another doubt; inactive = no such curve, though single readings can be large; an effect the other way counts as inactive or inconclusive. Potency is the fitted concentration of half-maximal effect.
SMILES,ELG1 repair inh,MCF10A rereplic,SW480 rereplic,KB-3-1 tox,KB-V1 cytotox
COc1ccc(-c2cc(-c3nc4ccccn4c3NCc3ccccc3)ccc2OC)cc1,2.31µM*,5.8µM*,16.4µM*,i,?
COc1ccc(NCc2nnc(SCC(=O)N3CCCc4ccccc43)o2)cc1,-18.9%,-1.2%,-18.4%,i,i
COc1ccc(CN2C(=O)CSCC2(C)C(=O)NCc2ccccc2)cc1OC (configuration not stated),nt,nt,nt,i,?
O=C(/C=C/c1cccs1)Nc1nccs1,?,?,2.6%,i,i
Cc1cc(Oc2nc3ccccn3c(=O)c2/C=C(\C#N)C(=O)NC2CCS(=O)(=O)C2)ccc1Cl (configuration not stated),-0.8%,-23.0%,?,i,i
O=C1OCc2ccc([N+](=O)[O-])cc21,nt,-28.8%,-8.8%,i,i
CCCCC(CC)CN=C(N)NC(N)=NCCCCCCN=C(N)NC(N)=NCC(CC)CCCC (configuration not stated),?,11.9µM*,?,?,?
COc1ccc2c(c1)C1C=CCC1C(c1cc3c(cc1Br)OCO3)N2 (configuration not stated),-8.1%,3.66µM*,9.2µM*,?,i
CCCCCCCCN1C(=O)[C@H](CC(=O)NCc2cccs2)C[C@@]2(C(=O)OC)CCCCC=C12,nt,nt,nt,?,20.6µM*
COc1ccccc1NC(=O)CCCCCN1C(=O)c2cccc([N+](=O)[O-])c2C1=O,-2.0%,0.92µM*,-22.9%,i,i
O=C(Oc1cccc2cccnc12)c1cccc([N+](=O)[O-])c1,10.9%,?,?,i,?
Cc1nc2ncnn2c(N2CCN(C(c3ccccc3)c3ccccc3)CC2)c1C,nt,?,-3.0%,i,23.1µM*
COc1ccc(C2Cc3ccccc3C(=O)O2)cc1 (configuration not stated),30.0%,-2.8%,20.6µM*,i,?
CCCCOC(=O)/C=C/c1ccc(OC(=O)OC)c(OC(=O)OC)c1,?,14.6µM*,?,?,i
CCCCC(=O)Nc1ccnc(-c2cccnc2)n1,0.2%,3.9%,-10.7%,i,16.4µM*
c1ccc(Nc2ccnc(Nc3ccccc3)n2)cc1,?,?,?,?,18.4µM*
CCc1cccc2c(C(O)(c3c[nH]c4c(CC)cccc34)c3c[nH]c4c(CC)cccc34)c[nH]c12,nt,nt,nt,i,i
COc1ccc(-c2nc(-c3ccccc3)c(-c3cccs3)[nH]2)cc1OC,14.6µM*,-7.9%,10.0%,i,i
OC1C(Br)=Cc2ccccc21 (configuration not stated),nt,nt,nt,i,i
Cc1ccc2sc(-c3ccc(NC(=O)c4cc(-n5cnnc5)ccc4Cl)cc3)nc2c1,?,2.59µM*,14.6µM*,?,i
O=C(Nc1ccccc1N1CCOCC1)c1ccc(Cl)c(S(=O)(=O)NCc2ccco2)c1,16.4µM*,11.6%,-5.3%,i,i
COc1ccc(S(=O)(=O)N2CCOCC2)cc1NC(=O)C1CC(=O)N(c2ccc3c(c2)OCCO3)C1 (configuration not stated),nt,nt,nt,i,?
C[C@H](NC(=O)c1nc[nH]c1C(=O)N1CCN(C(=O)OC(C)(C)C)CC1)C(=O)OC(C)(C)C,4.6%,?,-6.1%,i,i
NNc1nccc(Nc2ccccc2C(=O)O)n1,13.0%,-4.3%,-0.9%,i,i
COc1ccc2cc1Oc1cc3c(cc1OC)CC[N+](C)(C)C3Cc1ccc(cc1)Oc1c(OC)c(OC)cc3c1C(C2)[N+](C)(C)CC3 (configuration not stated),nt,2.0%,-0.3%,nt,nt
SMILES,ELG1 repair inh,MCF10A rereplic,SW480 rereplic,KB-3-1 tox,KB-V1 cytotox
COc1cccc2cc(C(=O)C3=C(O)C(=O)N(CCCN(C)C)C3c3ccncc3)oc12 (configuration not stated),-0.9%,nt,nt,nt,nt
CNC(=O)c1nc(C)c(C2(C)CC(c3ccccc3)=NO2)s1 (configuration not stated),27.2%,-31.8%,-9.5%,i,i
CSc1ccc(-c2nc3cnccn3c2Nc2ccc3c(c2)OCO3)cc1,14.3%,5.8µM*,6.7%,?,23.1µM*
Cc1ccc([C@@H]2C[C@H]3[C@@H](CN2S(=O)(=O)c2ccc(C)cc2)C(=O)C[C@@H](c2ccc(Cl)cc2)N3S(=O)(=O)c2ccccc2C)cc1,nt,nt,nt,i,?
CC(C)N(C(=O)[C@H]1CC(CC(=O)NCC23CC4CC(CC(C4)C2)C3)C(=O)N2CCc3c([nH]c4ccccc34)[C@]12C)C(C)C (some centres not stated),-14.0%,-4.5%,?,i,i
O=C(c1ccc(NS(=O)(=O)c2ccccc2)cc1)N1CCCCCC1,-36.9%,-1.9%,-5.3%,i,?
Cn1cc(CN2CCC(C(O)c3cccs3)CC2)c(-c2cccc(Cl)c2)n1 (configuration not stated),-11.3%,5.2%,-11.1%,i,i
O=C1C(Nc2ccccc2)=C/C(=N/S(=O)(=O)c2cccs2)c2ccccc21,6.51µM*,3.26µM*,5.8µM*,?,?
CC(C)N1CCN(S(=O)(=O)c2ccccc2)c2ccccc21,nt,?,?,i,?
CC(C)(C)CNC(=O)c1cccc2c1C(=O)c1ccc(N3CCCC3)cc1S2(=O)=O,16.4µM*,10.7%,-2.0%,i,i
CCOC(=O)c1c(CN(C)C)n(-c2ccc(C)cc2)c2cc(Br)c(O)cc12,-9.2%,?,27.3%,i,?
CC(C)(C)OC(=O)N(Cc1ccccc1)Cc1ccccc1OCc1cccc(NC(=O)C2CC2)c1,nt,14.6µM*,?,i,?
COc1cc(-c2c(-c3ccc4c(c3)OCO4)noc2-c2ccsc2)cc(OC)c1OC,nt,nt,nt,i,i
CC(Sc1nc(N)cc(N)n1)C(=O)NCCC1=CCCCC1 (configuration not stated),?,-4.0%,-6.1%,i,i
CCNC(=O)/C(C#N)=C/c1c(N2CCN(C)CC2)nc2c(C)cccn2c1=O,-0.3%,-14.0%,?,i,i
COc1cc(C(=O)O)ccc1OCc1ccncc1,11.6%,15.1%,1.3%,i,i
O=C(NCCOc1cccc(Oc2ccccc2)c1)c1cc(-n2cnnc2)ccc1Cl,?,2.8%,0.1%,i,16.4µM*
CCOc1cc(/C=C2\SC(=S)N(N3CCOCC3)C2=O)ccc1O,-2.8%,-1.1%,?,i,i
CN1C[C@@H]2[C@@H]3C(=O)N(Cc4ccccc4)C(=O)[C@@H]3[C@](C)(C1=O)N2C(=O)c1ccc(Cl)cc1,?,1.7%,-7.4%,i,?
Cc1ccc(C(C)C)c(OCC(=O)Nc2ccc(N3CCOCC3)cc2N2CCOCC2)c1,18.3µM*,?,-1.6%,?,i
CC(=O)c1cccc(NC(=O)Nc2ccc(C(=O)N3CCCC3)cc2)c1,6.51µM*,1.6%,-0.9%,i,i
CCC(C)(C)NC(=S)Nc1ccc(-c2nc3ccc(C)cc3s2)cc1,?,?,?,i,i
COCCCNC(=O)/C(C#N)=C/c1c(N2CCN(c3ccccc3)CC2)nc2c(C)cccn2c1=O,20.6µM*,-3.3%,-11.9%,i,i
O=c1c2ccccc2oc2cc(C#CC3(O)CCCCC3)ccc12,nt,20.6µM*,2.6%,i,i
Cc1ccc2nc(COC(=O)c3cccnc3Cl)cc(=O)n2c1,nt,nt,nt,?,i
